Data as given in PubChem BioAssay (NCI).
The panel holds about 83,000 compounds, 20% with a hit somewhere; the sample as a whole holds those more often.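 Assay: single dose, 48 h. Readout: percent growth (0 = no net growth; negative = cell death). Active: <10.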 Unmarked numbers belong to inactive results. Calls of active or inactive are those of the source.

Each compound was assayed on HOP-92 NSCLC (assay: NCI-60 one-dose screen, 48 h (100 = growth as untreated, 0 = no growth, -100 = all killed)). Conditions: 10 µM unless noted.
With `O=c1ccc(N=Nc2ccccc2)ccc1Cl` the growth was 114%. In the case of `CCCCCCn1c(-c2ccc(C(=O)O/N=C(\N)c3ccc(OC)cc3)cc2)nc(-c2ccccc2)c1-c1ccccc1`, the growth is reported as -63% (active). With `COc1ccc(C(=O)C[C@]2(O)C(=O)Nc3c(Cl)ccc(Cl)c32)cc1` the growth was 62.1%. For `CCCCOc1nc2c(C)cccc2cc1-c1cc(-c2ccc(Cl)cc2)nc(-c2ccc(Cl)cc2)c1`, the growth was 91.4%. Work on `CSc1ncccc1C(=O)OCC(=O)Nc1oc(C)c2c(C)n[nH]c(=O)c12` yielded a growth of 73.4%. `O=C(Oc1cccc2ccccc12)Oc1cccc2ccccc12` gave a growth of 62.8%. In the case of `COC(=O)[C@H](C)NC(=O)NC(=O)NC(=O)CI`, the growth is reported as -21.4% (active). For `C[C@H](C(=O)Nc1ccc(S(N)(=O)=O)cc1)S(=O)(=O)c1ccccc1`, the growth was 94%. In the case of `c1ccc2c(c1)Nc1ccncc1S2`, the growth is reported as 97.9%. For `COc1ccc(C2CC(c3ccc(Nc4ccnc5cc(Cl)ccc45)cc3)=NN2C=O)cc1` (configuration not stated), the growth was 48.3%. In the case of `O=C(CS(=O)c1oc(-c2cccs2)nc1S(=O)(=O)c1ccc(Br)cc1)c1ccccc1` (configuration not stated), the growth is reported as 76%. `O=C(N=c1oc2ccccc2cc1-c1cc2ccccc2[nH]1)Nc1ccc(Cl)cc1` showed a growth of 95.1%. Work on `CCc1cccc2c3c(sc12)C(c1ccc(F)cc1)C(C#N)=C(N)O3` (configuration not stated) yielded a growth of 78.9%. Compound `C/C(=C\C(=O)c1ccc(Cl)cc1)c1ccc(Cl)cc1` has a growth of 72.8%. `COc1cc(/C=C/c2ccccc2)cc(OC)c1` showed a growth of 69.9%. `O=C(Nc1ccc(I)cc1F)c1cc(I)ccc1O` was tested, and the growth was -20.5% (active). In the case of `CCOc1cccc(NC2=C(Br)C(=O)C(C)=C(C)C2=O)c1`, the growth is reported as -8.14% (active). With `Cc1nc(S(=O)(=O)c2ccccc2)c(S(=O)(=O)Cc2ccc([N+](=O)[O-])cc2)o1` the growth was 83.1%. Work on `Nc1nc(Cl)cc(=O)n1Cc1ccccc1` yielded a growth of 88.3%. `Oc1ccc(C#CCOc2ccccc2)cc1CNCCN(Cc1ccccn1)Cc1ccccn1` was tested, and the growth was 42.5%. `c1ccc(Nc2cc(-c3cccnc3)[nH]n2)cc1` was tested, and the growth was 94.4%. `CNCCCNc1nc2ccccc2c2c(=O)c3cc(OC)ccc3sc12` showed a growth of 52.4%. Compound `Cc1nc2ccccc2n1CC1C(=O)NC(=O)NC1=O` has a growth of 97.8%. `COc1ccc(OC)c(/C=C/C(=O)N/N=C/c2ccc(Cl)cc2)c1` showed a growth of 77.7%. Compound `Cc1ccc(S(=O)(=O)Oc2ccc(NC(=O)c3ccc(Cl)cc3)cc2)cc1` has a growth of 102%. `Nc1nn(C(=O)Nc2ccc(Cc3ccccc3)cc2)c2ccc(Cl)cc12` gave a growth of 99.8%. With `CC(=O)CC[C@H]1C(=O)N[C@@H](C(C)C)C(=O)N[C@@H](Cc2cc(O)cc(F)c2)C(=O)N2CCC[C@H](N2)C(=O)O[C@H](/C(C)=C/C=C/C(=O)OC(C)(C)C)C/C=C/C=C/[C@H](O)[C@H](C)[C@H]1O` the growth was 55.2%. `Cn1cc(-c2cc3ncnc(Nc4ccc(CC(=O)Nc5cc(C(C)(C)C)nn5C)cc4)c3s2)cn1` showed a growth of 70%. For `Oc1c(I)cc(I)cc1CNCCCN(Cc1ccccn1)Cc1ccccn1`, the growth was -76.1% (active). `COc1ccc(/C=C2\Oc3cc(OCCN4CCC(Cc5ccccc5)CC4)ccc3C2=O)cc1OC` gave a growth of 47.7%. Compound `CC[C@H](C)C(=O)O[C@H]1CCC=C2C=C[C@H](C)[C@H](CC[C@@H]3CC=CC(=O)O3)[C@H]21` has a growth of 42%. `Cc1cccc2c(=O)c3c(sc12)c(NCc1ccccc1)nc1ccccc13` showed a growth of 111%. `COc1cc(C2CC(c3ccc(N(C)C)cc3)=NN2C(C)=O)cc(OC)c1OC` (configuration not stated) showed a growth of 60.7%. `CCCCCCNC(=O)Oc1ccc(/C(=C(\C)c2ccc(Cl)cc2)c2ccc(OCCCN(C)C)cc2)cc1` gave a growth of 58.6%. In the case of `N[C@@H](Cc1ccccc1)[C@@H](O)C(=O)NCc1ccc(F)cc1`, the growth is reported as 94.9%. `COC(=O)/C=C1\S/C(=N\Nc2ccc([N+](=O)[O-])cc2[N+](=O)[O-])N(C2CCCCC2)C1=O` was tested, and the growth was 8.36% (active). In the case of `O=C(O)c1cn(C2CC2)c2cc(N3CCN(C(=O)Nc4nc(-c5ccccc5)cs4)CC3)c(F)cc2c1=O`, the growth is reported as -21.5% (active).
